# aSyn 5UTR act – Activators working through SNCA 5'UTR binding (MLPCN); activity score, % (tested at 7.5 µM), hits read low; hit rate 7.1% among 300,000; alpha-synuclein 5'UTR reporter, activators screen; in the data active = activity score below about -60%
# Active calls of the source: *. The list is a sample of the results.
SMILES,aSyn 5UTR act
C/C(=N\NC(=O)c1ccccn1)C12CC3CC(CC(C3)C1)C2,-130.9*
COc1ccc(Nc2nc(N)c(C(=O)c3ccc(F)cc3)s2)cc1,70.0
Oc1ccccc1NCC(O)Cn1ccc2ccccc21 (configuration not stated),-112.5*
N#C/C(=C\c1cn(Cc2cccc(F)c2)c2ccccc12)C(=O)NCc1ccco1,64.5
Cc1c(CCC(=O)N2CCC[C@H]2C(=O)O)c(=O)oc2cc3oc4c(c3cc12)CCCC4,76.9
O=C(N/N=C/c1cccc(NC(=O)c2ccc(Cl)cc2)c1)c1cccc(O)c1,-68.1*
Cc1ccc2c(c1)sc1nc(=O)n(-c3ccccc3)c(=O)n12,-68.4*
Nc1nc(Nc2ccccc2F)nc(N2CCCC2)c1[N+](=O)[O-],-131.5*
CC(C)(C)c1ccc(-c2nc(N)nc(N)n2)cc1,-89.5*
COc1ccc(NC(=O)c2sc3nc(C)cc(C)c3c2N)cc1,-171.8*
CC(=O)c1cccc(NC(=O)NCc2ccccn2)c1,-166.9*
O=C(Nc1ccc2nc(-c3ccc(Br)o3)[nH]c2c1)c1cccs1,-112.3*
O=C(Nc1ccc2c(c1)OCCO2)NC1(C(F)(F)F)Oc2ccccc2O1,62.5
CC(C)(C)NC(=S)N/N=C\c1ccc(-c2ccc([N+](=O)[O-])cc2)o1,-78.9*
Nc1ccc2nc(-c3cccs3)[nH]c2c1,-155.9*
CN1CCN(C2=C(Cl)C(=O)N(Cc3ccccc3)C2=O)CC1,-119.6*
O=C(Nc1ccncc1)c1ccc(-c2ccccc2)cc1,-127.1*
O=C(Nc1ccc2c(c1)OCCO2)N1CCN(c2ccc(F)cc2)CC1,-87.9*
COc1ccc(-c2nnc(SCC(=O)N3CCOCC3)o2)cc1,-105.4*
O=C(CSC(=S)N1CCOCC1)Nc1nc(=O)c2ccccc2s1,-84.9*
COc1ccc2c(c1)C(=O)CC(c1ccc3c(c1)OCCO3)O2 (configuration not stated),-271.9*
CC(C)=CC(=O)NCCc1ccccc1,-63.8*
COc1ccc(/C=C2/SC(=O)NC2=O)cc1,-117.5*
CC1CCC(NC(=O)Nc2cccs2)CC1 (configuration not stated),-107.3*
Cc1cnc(NC(=O)c2cc3c(C)nn(-c4ccccc4)c3s2)s1,-66.1*
SMILES,aSyn 5UTR act
O=c1[nH]cnc2nn(-c3ccccc3)nc12,-82.0*
C#CCOCCOCCOCCNc1nc(N2CCN(C(=O)CCCCCCCCCCNC(=O)[C@H](CCCCN)n3cc(CCCC(=O)O)nn3)CC2)nc(N2CCN(C(=O)CCCCCCCCCCNC(=O)[C@H](CCCCN)n3cc(CCCC(=O)O)nn3)CC2)n1,-111.9*
Cc1ccc(-c2nc3ccccc3[nH]2)s1,-80.3*
Cc1ccc2nc3sc(C(=O)N4CCCc5ccccc54)c(N)c3cc2c1,-157.7*
CC(=O)c1ccc(Nc2ccc(-c3ccccc3C)nn2)cc1,-147.7*
Cc1ccc(OCc2nc(-c3cccnc3)no2)cc1C,-124.9*
O=C(Cn1nnc(-c2ccccc2Cl)n1)N1CCCCC1,-98.1*
COc1ccccc1/C=N\N=C(\N)c1ccccn1,-175.4*
O=C(Nc1nnc(-c2cccc(F)c2)s1)Nc1ccccc1F,-98.1*
Nc1nc(NCc2cccs2)nn1-c1ccccc1,-66.7*
O=C(/C=C/c1ccc(O)c([N+](=O)[O-])c1)c1ccc2ccccc2c1,-124.1*
N/C(=N\OC(=O)Cc1ccccc1)c1ccccn1,-76.6*
CCOc1ccc(N(CC(=O)Nc2ccccc2OCC)S(=O)(=O)c2c(C)noc2C)cc1,95.0
CN1CCN(c2ccc(-c3ccnn3C(=O)Nc3cccc(C(F)(F)F)c3)cc2)CC1,-114.1*
O=C(CNC(=O)c1ccccc1)OC1CCCCC1,-97.9*
Cc1ccc2nc(NC(=O)c3ccc4c(c3)OCO4)sc2c1,-129.6*
CCN(CC)S(=O)(=O)c1cccc(C(=O)Nc2ccc3c(c2)OCO3)c1,-125.0*
O=C(N/N=C/c1c(O)ccc2ccccc12)c1cccc(C(F)(F)F)c1,110.8
Cc1cc(C(=O)CN2CCC(C)CC2)c(C)n1-c1ccc(F)cc1,-97.3*
CCOC(=O)c1oc2ccccc2c1NC(=O)COc1ccc(F)cc1,61.2
Cc1cccc(NC(=O)/C=C/c2ccc([N+](=O)[O-])s2)c1,-223.6*
CC(=O)Nc1ccccc1C(=O)C(=O)Nc1ccc(Cl)cc1,-105.8*
CCn1c(-c2ccccc2)csc1=Nc1ccc(O)cc1,-139.0*
CC1CN(C(=O)Nc2ccc3c(c2)OCO3)CC(C)O1 (configuration not stated),-151.5*
Oc1ccc(N=Nc2n[nH]c(-c3ccccc3)n2)cc1,-84.8*
SMILES,aSyn 5UTR act
Cc1nc(C(F)(F)F)ccc1C(=O)Nc1ccc2ccccc2n1,-94.3*
CCOc1ccc(NC(=O)c2ccc(CC)s2)c([N+](=O)[O-])c1,-168.2*
N/C(=N\OC(=O)c1cccs1)c1cccc([N+](=O)[O-])c1,-130.4*
CN(C)/C=C/C(=O)/C=C/c1ccc(Cl)cc1Cl,-150.4*
COc1cc(OC)cc(C(=O)Nc2ccc3c(c2)OCCO3)c1,-122.8*
C/C(=N\Nc1ccc(F)cc1F)c1ccccc1O,-104.3*
COc1ccc(-c2nc3ccccc3o2)cc1OC,-82.4*
Cc1ccc(NC(=O)CSc2ncc(-c3ccccc3)n2C(=O)c2ccccc2)cc1,-64.3*
COCCN(Cc1nc(-c2ccc(-c3ccccc3)cc2)oc1C)C(C)C,-214.8*
O=C(N/N=C/c1ccncc1)c1ccccn1,-89.6*
O=C(Nc1ccc(F)cc1F)Nc1ccc(F)cc1F,-86.6*
O=C1C[C@H]2[C@H](CO)[C@@H](OC(=O)c3ccc(-c4ccccc4)cc3)C[C@H]2O1,-87.0*
Cc1[nH]n(-c2ccccc2)c(=O)c1/C=N/Nc1nncc(-c2ccccc2)n1,91.2
CCc1nnc(NC(=O)Nc2ccc(OC)cc2)s1,-162.1*
Cc1nc(Cl)sc1C(=O)Nc1ccccc1,-66.6*
O=C(Nc1ccn(Cc2ccccc2F)n1)c1ccc(COc2ccc(Br)cc2)cc1,-68.5*
COc1ccccc1NC(=O)COc1ccc(C(F)(F)F)cc1[N+](=O)[O-],-72.7*
CCCc1nnc(NC(=O)c2ccc([N+](=O)[O-])cc2)s1,-67.4*
COC(=O)c1ccc(Cn2nc(C)cc2C)cc1,-70.9*
COc1ccc(/C=N/Nc2cc(C)nc3c(C)cccc23)cc1,-81.2*
O=c1[nH]cnc2cc(-c3ccccc3)sc12,-94.5*
N#C/C(=C1/CCCCCN1)c1nc2ccccc2s1,-72.8*
N#Cc1ccc(N2CCc3ccccc3C2)c([N+](=O)[O-])c1,81.1
CC(/C=N\NC(=O)c1cc(C)oc1C)=C\c1ccccc1,-118.8*
Cc1c(Cl)cccc1Nc1nc(N)nc(CSc2ncccn2)n1,-77.5*
SMILES,aSyn 5UTR act
C=CCn1c(=O)c2ccccc2n2c(Sc3nnnn3-c3ccccc3)nnc12,-74.2*
Cc1ccc(-n2nc(C)c3c2OC(N)=C(C#N)C3c2ccc(F)cc2)cc1 (configuration not stated),-74.8*
Cc1ccnc(NC(=O)COc2ccc(Cl)cc2)n1,-83.5*
CN(C)c1ccc(/C=C/C(=O)c2ccccc2)cc1[N+](=O)[O-],-195.0*
O=C(Nc1cccc(-c2nc3ccccc3s2)c1)c1cc(-n2cnnc2)ccc1Cl,-85.5*
COc1ccc(/C=N/Nc2ccc(C(=O)O)cc2)c(OC)c1OC,-118.3*
CCOc1ccc(N(CC(=O)Nc2ccc(OC)cc2)S(C)(=O)=O)cc1,-69.2*
CC(=O)c1cc(C#N)c(SCC(=O)OC(C)(C)C)nc1C,-115.6*
C/C(=N\NC(=O)c1sccc1C)c1ccncc1,-108.3*
CCNC(=S)N=Nc1c(O)[nH]c2ccc(C(C)C)cc12,63.2
COc1ccccc1Nc1nc(Cl)c(C=O)s1,-103.6*

# Assay outcomes as filed in PubChem BioAssay.
